# Test results from publication PMC4336329 (PLoS ONE, 2015).
# Screen size: about 310,000 compounds; about 14,000 (4.5%) showed an effect of 50% or more. The effect is printed as a negative number. What follows is part of a selection rich in strong results, with near analogues and random picks from the rest.
# Molecular target: human ether-à-go-go-related gene (hERG) potassium channel (human, UniProt Q12809)
# Experiment: primary screen, population patch clamp on CHO cells stably expressing hERG; higher = less effect of the substance
# 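Also: peak tail current of the secondary pulse compared with the same well before compound.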
# Sequence of human ether-à-go-go-related gene (hERG) potassium channel (Q12809 whole entry, looked up): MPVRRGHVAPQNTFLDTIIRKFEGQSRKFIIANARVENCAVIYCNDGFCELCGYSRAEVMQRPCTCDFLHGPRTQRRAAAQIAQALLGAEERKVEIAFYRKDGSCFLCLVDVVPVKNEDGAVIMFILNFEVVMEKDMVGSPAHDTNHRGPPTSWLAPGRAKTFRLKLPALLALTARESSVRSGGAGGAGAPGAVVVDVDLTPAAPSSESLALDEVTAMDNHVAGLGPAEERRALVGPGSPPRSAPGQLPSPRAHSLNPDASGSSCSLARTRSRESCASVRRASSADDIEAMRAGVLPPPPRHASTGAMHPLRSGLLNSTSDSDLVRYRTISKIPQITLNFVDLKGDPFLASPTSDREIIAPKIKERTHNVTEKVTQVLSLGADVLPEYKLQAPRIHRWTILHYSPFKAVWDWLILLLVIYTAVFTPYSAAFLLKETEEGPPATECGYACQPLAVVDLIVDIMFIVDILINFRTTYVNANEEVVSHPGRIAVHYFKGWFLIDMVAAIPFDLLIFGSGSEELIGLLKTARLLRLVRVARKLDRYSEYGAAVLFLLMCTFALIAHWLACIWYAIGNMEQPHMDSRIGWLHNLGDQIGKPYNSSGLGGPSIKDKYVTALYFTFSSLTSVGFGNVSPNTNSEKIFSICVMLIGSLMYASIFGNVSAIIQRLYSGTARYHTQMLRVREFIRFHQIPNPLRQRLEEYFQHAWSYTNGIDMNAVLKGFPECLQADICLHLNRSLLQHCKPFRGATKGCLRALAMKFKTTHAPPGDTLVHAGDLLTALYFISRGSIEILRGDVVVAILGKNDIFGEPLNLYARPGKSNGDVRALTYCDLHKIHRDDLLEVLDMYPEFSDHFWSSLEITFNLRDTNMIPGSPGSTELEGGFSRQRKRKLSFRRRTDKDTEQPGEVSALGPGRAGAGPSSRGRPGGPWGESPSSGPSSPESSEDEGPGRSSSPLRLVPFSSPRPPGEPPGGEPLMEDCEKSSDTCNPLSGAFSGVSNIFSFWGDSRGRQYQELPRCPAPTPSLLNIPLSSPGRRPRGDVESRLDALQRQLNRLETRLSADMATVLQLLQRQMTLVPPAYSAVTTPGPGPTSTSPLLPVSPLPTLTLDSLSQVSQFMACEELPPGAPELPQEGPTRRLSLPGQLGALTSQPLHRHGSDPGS
row,SMILES,"hERG current change (%, negative = inhibition) at 10uM [%]"
1,CNc1c(NS(=O)(=O)c2ccc(F)c(Cl)c2)c(=O)oc2ccccc12,3.54
2,COc1ccc2c(=O)c3c(=O)n(Cc4ccco4)c(-c4cc(OC)c(OC)c(OC)c4)nc3oc2c1,-16
3,COc1cccc2cc(C(=O)Nc3cc(C)cc(C)c3)/c(=N/NS(=O)(=O)c3ccccc3)oc12,19.5
4,NC(=S)NNc1c(F)c(F)c(F)c(F)c1F,28.9
5,C/C(=N/NC(=O)CN1CCN(Cc2ccccc2)CC1)c1ccc([N+](=O)[O-])cc1,-76.5
6,Cn1c(=O)cc(OCCCC(=O)NCc2ccc(F)cc2Cl)c2ccccc21,-15.1
7,O=c1c2c(nc3c(-c4ccccc4)c[nH]n13)CCC2,10.9
8,O=C1C(=O)N(CCN2CCOCC2)C(c2ccccc2F)/C1=C(\O)c1ccc(S(=O)(=O)N2CCOCC2)cc1 (stereo not shown),11.5
9,COc1ccccc1CNC(=O)c1cccs1,3.82
10,CN1CCC(OC(=O)c2ccc(Cl)cc2Cl)CC1.Cl,-55.9
11,C/C(Cn1nnc2ccccc21)=N\OC(=O)c1ccccc1C,-63.9
12,Cc1cccc(N2C(=O)NC(=O)/C(=C\c3cc(C)n(-c4sc5c(c4C#N)CCCC5)c3C)C2=O)c1C,4.35
13,COc1ccc(OC)c(N(CC(=O)NCCSCc2ccco2)S(=O)(=O)c2ccccc2)c1,-69.2
14,Cc1ccc(CN2CCC(CNC(=O)Nc3ccccc3F)CC2)cc1,-69.7
15,O=C(C1CCN(S(=O)(=O)c2cccc3cccnc23)CC1)N1CCn2c1nc1ccccc12,-9.66
16,O=C(c1ccco1)N1CCCSC1=Nc1ccccc1,12
17,c1ccc(-c2cccc(-c3ccccc3)n2)cc1,18.4
18,CCN(Cc1ccncc1)C(=O)c1cc(COc2c(F)cccc2F)on1,-36
19,CCOC(=O)N1CCN(Cc2nc3ccc([N+](=O)[O-])cc3c(=O)n2-c2ccc(OC)cc2OC)CC1,-46.1
20,CCC(=O)c1ccc(N2CCN(C(=O)c3ccccc3F)CC2)c(F)c1,-20.7
21,Cc1cc(C)c(S(=O)(=O)c2c(C)cccc2C)c(OCC(C)C)n1,2.76
22,CCCc1nc2c(c(=O)c3ccccc3n2C)c(=O)n1C1CCCCCC1,-10.1

row,SMILES,"hERG current change (%, negative = inhibition) at 10uM [%]"
1,COc1cccc(OCC(O)CN2CCN(c3ccccc3)CC2)c1.Cl (stereo not shown),-43.4
2,CC(=O)c1ccc(Nc2ccc(-c3ccccc3C)nn2)cc1,-17.5
3,O=C(Nc1ccccc1)NC1CCN(Cc2c(F)cccc2Cl)CC1,7.91
4,COc1ccc(N=Cc2c(O)n(Cc3ccccc3)c(=S)[nH]c2=O)c(OC)c1,-1.29
5,Cn1cnnc1SCC(=O)Nc1ccccc1C(=O)NC1CCCC1,11.8
6,O=C(C[n+]1cnn(CC(=O)c2ccc(Cl)cc2Cl)c1)c1ccc([N+](=O)[O-])cc1.[Br-],-73.3
7,CC(C)Cc1nc2oc3c(=O)[nH]cnc3c2c2c1CCC2,-7.29
8,O=S(=O)(/N=C(/NS(=O)(=O)c1ccccc1)c1ccccc1)c1ccccc1,20
9,OCCCNc1nc(-c2ccc(Cl)cc2)nnc1-c1ccc(Br)cc1,-61.5
10,C=CCc1c(C)nc2c(-c3ccccc3)cnn2c1N1CCOCC1,12.3
11,Fc1ccc(Br)cc1C1C=C(c2ccc(Br)s2)Nc2ncnn21 (stereo not shown),9
12,COc1cc(O)c(C(CCN2CCCC2)c2ccc3c(c2)OCO3)c(OC)c1 (stereo not shown),-72.5
13,COc1ccc(-c2cc(=NC(CC(C)C)C(=O)O)c3cc(C)ccc3o2)cc1 (stereo not shown),-56.5
14,O=C(c1ccco1)N1CCN(C(=S)Nc2cc(F)cc(F)c2)CC1,-16.5
15,CC(C)NS(=O)(=O)c1cc(F)ccc1CN1C(=O)c2cccnc2C1=O,10.5
16,O=C(O)Cc1nc2nc3c(c(=O)n2[nH]1)CCCC3,16.3
17,CCn1c(CNC(=O)COc2ccc(C(C)C)cc2)nnc1SCC(=O)Nc1ccccc1C(C)C,-55.1
18,Cc1ccc(-c2nnc(NCc3nc4ccccc4[nH]3)c3ccccc23)cc1S(=O)(=O)N1CCCCC1.Cl,-7.08
19,COc1cc(CNCCN(C)C)ccc1OCc1c(F)cccc1Cl.Cl,-19.6
20,CCOc1ccccc1OCCOCCN1CCN(Cc2ccccc2)CC1.O=C(O)C(=O)O,-48.5
21,CCOc1ccccc1NC(=O)c1ccccc1-c1nc(-c2ccccc2OC)no1,-35.6
